Several values for one entry are separate records, joined by “and”; a condition that tells them apart may be missing. Identical values can stand only once. Records with an inconclusive call do not appear. Activity calls are given as the source filed them. Unless noted, calls follow the shape of the full dose curve. Peptide text beside a SMILES is read from it.
Target: Bile acid receptor (Homo sapiens) (UniProt Q96RI1)
Test: qHTS assay for small molecule antagonists of farnesoid X receptor signaling (AID 588526); also: % is scaled to controls: 0 for no effect and ±100 for the full control effect
Details: HEK293T FXR-UAS-bla, beta-lactamase ratio, antagonist mode; series mostly up to 76.7 µM; activity change, negative = inhibition: at the top concentration
How it was run: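 Beta-lactamase reporter antagonist mode: HEK293T FXR-UAS-bla cells, titrated compound, CDCA stimulation, 16 h 37 C, CCF4 dye 2 h RT. Data normalized to CDCA 50 uM and DMSO; Hill-fit IC50.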

Sequence of Bile acid receptor (Homo sapiens) (Q96RI1 whole entry, looked up): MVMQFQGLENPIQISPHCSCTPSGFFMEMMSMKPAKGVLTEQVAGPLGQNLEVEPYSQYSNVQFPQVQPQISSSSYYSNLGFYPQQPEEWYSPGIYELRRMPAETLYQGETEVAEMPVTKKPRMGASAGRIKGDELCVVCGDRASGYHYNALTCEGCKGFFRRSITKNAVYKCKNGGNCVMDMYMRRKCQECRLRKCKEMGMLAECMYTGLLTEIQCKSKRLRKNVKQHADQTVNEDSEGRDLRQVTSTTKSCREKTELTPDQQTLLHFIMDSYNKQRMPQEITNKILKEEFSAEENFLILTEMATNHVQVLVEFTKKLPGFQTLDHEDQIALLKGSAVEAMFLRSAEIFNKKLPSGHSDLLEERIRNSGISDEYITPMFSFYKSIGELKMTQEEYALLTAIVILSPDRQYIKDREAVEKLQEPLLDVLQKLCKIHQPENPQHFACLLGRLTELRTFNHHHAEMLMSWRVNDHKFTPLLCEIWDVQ

Structure (SMILES)	outcome	activity change, negative = inhibition
COC(=O)[C@H](Cc1ccccc1)NC(=O)[C@@H](N)CC(=O)O (H-Asp-Phe-OMe)	inactive	
c1ccc2[nH]c(-c3cscn3)nc2c1	inactive	
CC1(C)NC(=O)N(c2ccc([N+](=O)[O-])c(C(F)(F)F)c2)C1=O		-0.566% (inactive)
Nc1nc(Cl)nc2c1ncn2[C@H]1C[C@H](O)[C@@H](CO)O1		-2.87% (inactive)
Cc1ccc(C)c(OCCCC(C)(C)C(=O)O)c1	inactive	
O=c1c(O)c(-c2ccc(O)cc2O)oc2cc(O)cc(O)c12		-16.3% (inactive)
COc1c2occc2cc2ccc(=O)oc12	inactive	

Target: Glucocorticoid receptor (Homo sapiens) (UniProt P04150)
Sequence (P04150 whole entry, looked up): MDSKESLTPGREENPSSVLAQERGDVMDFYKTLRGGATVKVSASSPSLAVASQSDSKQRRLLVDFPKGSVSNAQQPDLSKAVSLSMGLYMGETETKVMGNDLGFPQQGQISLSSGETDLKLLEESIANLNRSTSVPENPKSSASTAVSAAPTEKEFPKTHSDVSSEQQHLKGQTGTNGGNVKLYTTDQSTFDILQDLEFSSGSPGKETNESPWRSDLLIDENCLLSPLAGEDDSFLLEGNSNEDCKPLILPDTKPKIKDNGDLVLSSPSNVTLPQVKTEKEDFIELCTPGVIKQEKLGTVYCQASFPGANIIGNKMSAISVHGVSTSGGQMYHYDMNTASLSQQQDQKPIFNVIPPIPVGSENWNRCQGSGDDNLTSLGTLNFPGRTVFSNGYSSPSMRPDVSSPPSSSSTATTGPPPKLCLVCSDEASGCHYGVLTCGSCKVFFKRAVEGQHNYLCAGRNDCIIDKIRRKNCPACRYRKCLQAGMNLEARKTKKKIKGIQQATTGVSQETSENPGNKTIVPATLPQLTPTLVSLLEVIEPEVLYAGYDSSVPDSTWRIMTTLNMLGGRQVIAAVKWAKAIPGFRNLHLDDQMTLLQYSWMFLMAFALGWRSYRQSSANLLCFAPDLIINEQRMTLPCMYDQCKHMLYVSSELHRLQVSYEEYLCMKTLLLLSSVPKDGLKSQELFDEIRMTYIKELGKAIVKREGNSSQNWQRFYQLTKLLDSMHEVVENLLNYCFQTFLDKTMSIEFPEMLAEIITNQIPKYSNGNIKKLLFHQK
Test: qHTS assay for small molecule agonists of glucocorticoid receptor signaling (AID 588532; active = well fitted curve in the direction sought with a large enough effect in the signal ratio, with a control signal flat; the % refers to the signal ratio;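 also: 100% = dexamethasone at 0.1 µM and 0% = DMSO only wells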)
Details: HeLa MMTV-bla, beta-lactamase ratio, agonist, 18 h; active compounds read high; percent of dexamethasone control, DMSO zero
How it was run: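 Agonist-mode qHTS: GRE-driven beta-lactamase in HeLa cells exposed 18 h to titrated compounds (up to 92 uM), then CCF4 ratio read after 2 h at RT; Hill-fitted EC50, efficacy relative to 0.1 uM dexamethasone.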

Structure (SMILES)	activation
Nc1ccc(S(N)(=O)=O)cc1	9.11% (inactive)
N[C@@H](Cc1cc(I)c(Oc2cc(I)c(O)c(I)c2)c(I)c1)C(=O)O	-13.7% (inactive)
CC(=O)N1CCN(c2ccc(OC[C@H]3CO[C@](Cn4ccnc4)(c4ccc(Cl)cc4Cl)O3)cc2)CC1	3.09% (inactive)
Cc1cc(O)c2c(c1)C(=O)c1cc(O)cc(O)c1C2=O	-3.03% (inactive) and -5.65% (inactive)
CCc1nc(N)nc(N)c1-c1ccc(Cl)cc1	6.7% (inactive) and -0.85% (inactive)
COc1cc(OC)c(C(=O)CCCN2CCCC2)c(OC)c1	4.51% (inactive)
COC(=O)[C@H](Cc1ccccc1)NC(=O)[C@@H](N)CC(=O)O (H-Asp-Phe-OMe)	-0.956% (inactive) and -8.82% (inactive)
c1ccc2[nH]c(-c3cscn3)nc2c1	-3.88% (inactive) and -4.87% (inactive)
CCN(CC)C(=S)SSC(=S)N(CC)CC	3.99% (inactive)
Nc1nc(Cl)nc2c1ncn2[C@H]1C[C@H](O)[C@@H](CO)O1	-6.36% (inactive)
O=c1c(O)c(-c2ccc(O)cc2O)oc2cc(O)cc(O)c12	-17.5% (inactive)
COc1c2occc2cc2ccc(=O)oc12	1.93% (inactive) and -3.63% (inactive)
CCCCC(CC)COC(=O)C(C#N)=C(c1ccccc1)c1ccccc1 (stereo unspecified)	-1.93% (inactive)

Target: Glucocorticoid receptor (Homo sapiens) (UniProt P04150)
Test: qHTS assay for small molecule antagonists of glucocorticoid receptor signaling (AID 588533; active = well fitted inhibition curve with a large enough effect in the signal ratio, with a control signal flat, not every such curve was filed as active; the % refers to the signal ratio;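 also: cells stimulated with 2 nM dexamethasone as agonist; % is scaled to controls: 0 for no effect and ±100 for the full control effect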)
Details: HeLa MMTV-bla, GRE beta-lactamase ratio, antagonist mode, 18 h; series mostly up to 76.8 µM; activity change, negative = inhibition: at the top concentration
How it was run: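 Antagonist-mode qHTS: compound titrations added to GRE-bla HeLa cells, then dexamethasone 2 nM final; 18 h, 37 C. CCF4 FRET fluorescence normalized to dexamethasone and DMSO; IC50 from Hill fit.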

Structure (SMILES)	activity change, negative = inhibition	outcome
Nc1ccc(S(N)(=O)=O)cc1	6.97% (inactive)	
CC(=O)N1CCN(c2ccc(OC[C@H]3CO[C@](Cn4ccnc4)(c4ccc(Cl)cc4Cl)O3)cc2)CC1	-5.16% (inactive)	
CCc1nc(N)nc(N)c1-c1ccc(Cl)cc1		inactive
COc1cc(OC)c(C(=O)CCCN2CCCC2)c(OC)c1	21.7% (inactive)	
CN(C)c1ccc2nc3ccc(=[N+](C)C)cc-3sc2c1	21% (inactive)	
COC(=O)[C@H](Cc1ccccc1)NC(=O)[C@@H](N)CC(=O)O (H-Asp-Phe-OMe)		inactive
c1ccc2[nH]c(-c3cscn3)nc2c1	-10.8% (inactive)	
CCN(CC)C(=S)SSC(=S)N(CC)CC	-31.9% (inactive)	
Nc1nc(Cl)nc2c1ncn2[C@H]1C[C@H](O)[C@@H](CO)O1	-12.3% (inactive)	
O=c1c(O)c(-c2ccc(O)cc2O)oc2cc(O)cc(O)c12	-31% (inactive)	
COc1c2occc2cc2ccc(=O)oc12		inactive
